A selection: hits, their analogues and other compounds. The true share with any hit is near 12%.
JMJD2A Tudor inh = inhibitors of human JMJD2A Tudor domain. Potency, µM (top dose mostly 114 µM), inactives show at the highest dose activity change, negative = inhibition, usual class: inhibitors. AlphaScreen JMJD2A-Tudor / H3K4me3 peptide binding. O75164. AID 504339. actives 4.4% (n = 390,000); further: potency means the concentration at half of the fitted maximal effect; on the % scale 0 is the no-effect control and ±100 the full control effect; nearly all actives have a fitted effect of over 50% in size
PI5P4K alpha inh = PI5P4K alpha (human) kinase inhibition; max response, %; AID 652105; P48426; actives 1.2% (n = 330,000); PI5P4Kalpha enzyme, ADP-Glo luminescence, 60 min; hits give low values; active means max response of -50% or lower; inconclusive means between -30% and -50%; inactive means -30% or higher; further: value at the top dose of about 77 µM; on the % scale 0 is the no-effect control and ±100 the full control effect
Target sequence (P48426 whole entry, looked up): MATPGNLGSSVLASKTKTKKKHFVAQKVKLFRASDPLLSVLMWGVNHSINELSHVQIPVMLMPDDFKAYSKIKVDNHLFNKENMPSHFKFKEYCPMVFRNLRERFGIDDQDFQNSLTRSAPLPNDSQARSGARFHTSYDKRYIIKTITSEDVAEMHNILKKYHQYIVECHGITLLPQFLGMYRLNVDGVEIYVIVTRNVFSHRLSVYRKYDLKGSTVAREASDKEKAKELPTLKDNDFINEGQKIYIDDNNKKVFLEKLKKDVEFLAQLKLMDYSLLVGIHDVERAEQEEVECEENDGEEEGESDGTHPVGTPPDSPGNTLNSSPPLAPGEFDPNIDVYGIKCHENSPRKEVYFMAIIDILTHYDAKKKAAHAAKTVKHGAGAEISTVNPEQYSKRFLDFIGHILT
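Compounds were pin-transferred onto PI5P4Kalpha and substrate in HEPES pH 7.4 buffer with EGTA, CHAPS and 5% DMSO. ATP (5 microM final) started the reaction, which ran 60 minutes at room temperature before ADP-Glo detection.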
HP1b chromo inh = inhibitors of HP1-beta chromodomain binding to methylated histone tails; P83916; AlphaScreen HP1-beta / biotin-H3K9me3 peptide binding; Potency, µM (doses to about 114 µM), for the others: top-dose activity change, negative = inhibition, actives largely listed as inhibitors; actives 0.56% (n = 390,000); further: potency means the concentration at half of the fitted maximal effect; nearly all actives have a fitted effect of over 70% in size
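AlphaScreen: HP1-beta (50 nM) preformed 30 min with biotin-H3(1-18)K9me3 peptide (50 nM) in PBS pH 7.4, 0.01% Tween-20. Compound added for 30 min at RT, then streptavidin donor/nickel chelate acceptor beads (10 ug/mL) for 30 min.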
G9a inh = inhibitors of human histone lysine methyltransferase G9a | Q96KQ7 | G9a H3K9 monomethylation, AlphaScreen, 2 h | actives 8.8% (n = 350,000) | AID 504332 | Potency, µM (top dose mostly 102 µM), for inactives: at the highest dose activity, negative = inhibition, hits mostly inhibitors; further: potency means the concentration at half of the fitted maximal effect; on the % scale 0 is the no-effect control and ±100 the full control effect; nearly all actives have a fitted effect of over 75% in size
Target sequence (Q96KQ7 913-1193 limits assumed): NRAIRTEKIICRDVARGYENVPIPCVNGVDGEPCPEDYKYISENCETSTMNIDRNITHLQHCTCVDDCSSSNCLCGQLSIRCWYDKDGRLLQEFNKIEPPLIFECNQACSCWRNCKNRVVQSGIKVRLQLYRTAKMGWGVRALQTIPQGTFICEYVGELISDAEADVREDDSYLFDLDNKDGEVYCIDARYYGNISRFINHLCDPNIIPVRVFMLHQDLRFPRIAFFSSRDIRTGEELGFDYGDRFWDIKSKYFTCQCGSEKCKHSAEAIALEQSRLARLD
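Compounds were preincubated with 20 nM G9a for 15 min, after which biotinylated H3K9 peptide (500 nM) and SAM (20 uM) started a 2 h room-temperature reaction. Monomethylated product was quantified by antibody-based AlphaScreen chemiluminescence.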
PLK1 PBD block = PLK1 (human) polo-box domain binding inhibition. P53350. Plk1 PBD binding of FITC phosphopeptide, fluorescence polarization. Potency, µM, for inactives: max response, negative = inhibition, usual class: inhibitors. actives 2.8% (n = 360,000). AID 720504; further: potency means the concentration at half of the fitted maximal effect; series mostly up to about 57 µM; on the % scale 0 is the no-effect control and ±100 the full control effect; nearly all actives have a fitted effect of over 65% in size
BAZ2B inh = BAZ2B (human) inhibition | AID 504333 | AlphaScreen BAZ2B-H3K14Ac peptide displacement | actives 4.4% (n = 360,000) | Potency, µM (series often up to 114 µM), inactives show at the highest dose activity change, negative = inhibition, usual class: inhibitors; further: potency means the concentration at half of the fitted maximal effect; on the % scale 0 is the no-effect control and ±100 the full control effect; nearly all actives have a fitted effect of over 60% in size
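Protein-peptide AlphaScreen: BAZ2B 50 nM, b-H3K14Ac 50 nM, 1x PBS pH 7.4 + 0.01% Tween-20. Preincubation 30 min RT; cpd 30 min RT (top 110 uM); beads 20 min RT, light-protected.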
Starred values were filed as active, the others as inactive; ? = inconclusive; . = no result given; [ ] = remark or other dose. Unless noted, the call rests on the fitted dose curve; in most records, active means well fitted curve in the direction sought with a large enough effect; inconclusive means small, poorly fitted or top-dose-only effect, or another doubt; inactive means no such curve, though single readings can be large; an effect the other way counts as inactive or inconclusive.

SMILES | JMJD2A Tudor inh | PI5P4K alpha inh | HP1b chromo inh | G9a inh | PLK1 PBD block | BAZ2B inh
CCSc1nc(-c2cccs2)nc2ccccc12 | ? | -15.1 | 69.5% | 147.6% | 23.8µM* | 471.4%
Cc1cccc(OCC(=O)N(Cc2ccc(N(C)C)cc2)Cc2ccco2)c1C | 22.4µM* | . | ? | 14.1µM* | . | 10µM*
Cn1c2cc(C#N)sc2c2cnn(Cc3ccccc3F)c(=O)c21 | -13.0% | . | . | . | . | .
S=C(Nc1ccc(N2CCOCC2)cc1)Nc1ccc2snnc2c1 | ? | 2.1 | -13.5% | 28.2µM* | -23.1% | -31.9%
COc1ccc2oc(C(=O)OCC(=O)N(C)CC(=O)Nc3ccc(C)cc3)c(C)c2c1 | -12.9% | -2.5 | 18.1% | 50.1µM* | -3.2% | 4.0%
COc1ccccc1C(=O)NC(=S)Nc1cccnc1Cl | -25.4% | ? | ? | 10µM* | ? | -29.0%
COC(=O)[C@H](Cc1ccccc1)NC(=O)/C=C/[C@H]1O[C@@H](n2ccc(=O)[nH]c2=O)[C@H](O)[C@@H]1O | . | -0.4 | . | . | -0.8% | .
COc1cccc(-c2nc(-c3ccccn3)no2)c1OC | -25.2%[11.4 µM] | ? | ? | 6.6%[12.7 µM] | 7.52µM* | 2.3%
CC(=O)c1ccc(NC(=O)c2cn(-c3ccccc3)nc2-c2ccc(Br)cc2)cc1 | -17.0% | . | 27.3% | 0.3%[59 µM] | . | 2.9%
CCN(CC)CCN(C(=O)CCS(=O)(=O)c1ccccc1)c1nc2cc3c(cc2s1)OCO3 | -23.4% | -4.5 | 45.5% | 44.7µM* | -14.8% | -14.3%
Cc1ccc(-c2nnn(CC(=O)N(CC(=O)NC3CCCCC3)c3ccccc3F)n2)o1 | -22.5% | -7.7 | 30.1% | 35.5µM* | -9.1% | ?
CCOC(=O)c1c(S(=O)(=O)N2CCC(C(=O)NCc3cccc(OC)c3)CC2)c(C)n(C)c1C | -18.0% | . | 39.0% | 4.4%[59 µM] | . | -12.4%
COc1ccccc1-n1c(CCn2nc(C)c(Br)c2C)n[nH]c1=S | 7.08µM* | -13.7 | 3.7% | 1.12µM* | -6.0% | -4.3%
O=C1/C(=C/c2ccccn2)SC(=S)N1N1CCOCC1 | -8.1%[57.1 µM] | -1.0 | 17.2% | 56.2µM* | -8.8% | ?
CC(=O)N1N=C(c2ccc(NS(C)(=O)=O)cc2)CC1c1ccc2nccnc2c1 (centres undefined) | 0.7% | 2.6 | 45.6% | -3.6% | 4.2% | -15.0%
CCNC(=S)N(CCc1c(C)[nH]c2ccccc12)Cc1cc(OC)c(OC)c(OC)c1 | ? | 1.7 | -8.4% | 89.1µM* | -8.1% | 50.1µM*
CCOc1ccc(NC(=O)c2cn(-c3ccc(OCC)cc3)c(=O)c3cc(OC)c(OC)cc23)cc1 | -17.6%[57.1 µM] | 3.1 | 28.9% | -31.6% | -7.6% | -31.4%
CC(C)(C)c1ccc(C(=O)NC(=S)Nc2ccc(N3CCOCC3)cc2)cc1 | -17.1% | 0.2 | 8.2% | -13.2% | -7.9% | -12.3%
CN1CCN(C(c2ccccn2)c2cc(Cl)c3cccnc3c2O)CC1 (centres undefined) | 17.8µM* | ? | 11.2µM* | ? | 9.47µM* | 11.2µM*
CN(C)CCCN(C(=O)c1ccc(Br)s1)c1nc2cc3c(cc2s1)OCCO3 | -35.9% | -1.7 | 0.2% | ? | -2.1% | -0.1%
COc1ccc(CNC(=O)Nc2cn(CC(C)C)c(=O)c3ccccc23)cc1 | -15.9% | . | 21.4% | ? | . | 2.8%[57.1 µM]
COc1ccc(S(=O)(=O)N2CCC(n3c(C(F)(F)F)nc4cccnc43)CC2)cc1OC | -23.4% | . | 26.4% | -4.0%[59 µM] | . | -11.2%
CCOC(=O)c1c(-c2ccccc2)csc1NC(=O)/C(C#N)=C/c1ccc(OC)c(OC)c1 | -9.7% | -8.9 | 21.7% | 4.1%[59 µM] | 0.0% | 0.5%
O=C1/C(=C\c2ccco2)NC(=S)N1c1ccccc1 | 56.2µM* | ? | ? | . | ? | -5.5%
COc1ccccc1N1CCN(C(=O)CC(NC(=O)c2ccccc2Cl)c2ccccc2)CC1 (centres undefined) | -7.5% | 5.8 | 27.1% | 44.7µM* | -2.9% | 6.1%
SMILES | JMJD2A Tudor inh | PI5P4K alpha inh | HP1b chromo inh | G9a inh | PLK1 PBD block | BAZ2B inh
COc1ccc(CCNc2ncnc3c2c(-c2ccccc2)cn3-c2ccc(F)cc2)cc1OC | ? | . | -8.6% | ? | . | ?
CC1C(=O)Nc2ccccc2N1C(=O)C1CC1 (centres undefined) | 0.7% | 8.2 | 22.0% | 1.5% | -7.0% | -2.6%
CCc1nc(N[C@@H](Cc2c[nH]c3ccccc23)C(=O)O)c2oc3ccccc3c2n1 | -20.2% | 0.6 | 8.2% | -38.3%[12.7 µM] | -9.0% | ?
O=C(CSc1n[nH]c(-c2ccccc2)n1)N1CCN(c2ccc(F)cc2)CC1 | -22.1% | . | 7.4%[57 µM] | -2.1%[59 µM] | . | -11.1%
Cc1ccc(-c2[nH]nc3c2C(c2ccsc2)C(C#N)=C(N)O3)cc1 (centres undefined) | -6.2% | -52.0* | 17.3% | 20.7% | ? | 4.3%
CCOc1ccccc1OCC(=O)Nc1ccc(N2CCOCC2)cc1N1CCOCC1 | ? | 4.1 | -8.4% | 56.2µM* | -9.0% | -35.5%
COc1ccccc1C(=O)Nc1nnc(S(=O)(=O)N2CCOCC2)s1 | -1.4% | 2.2 | 48.9% | 2.2% | 0.2% | -4.8%
CCOc1ccc(-c2nc(SCC(=O)Nc3ccc(C)c(C)c3)n3[nH]c(=O)cc3n2)cc1 | 50.1µM* | . | ? | -3.9%[59 µM] | . | 50.1µM*
O=C(CSc1ccccn1)N/N=C/c1cc([N+](=O)[O-])ccc1O | ? | -19.6 | 59.1% | -4.3%[12.7 µM] | -4.4% | 44.7µM*
CCOc1ccc(NC(=S)Nc2cccnc2)cc1 | -10.0% | 3.1 | -9.4% | 44.7µM* | 29.9µM* | -14.0%
COCC(C)OC(=O)/C(C#N)=C\c1coc2ccc(C)cc2c1=O (centres undefined) | -7.1% | -22.3 | 32.6% | ? | 10.6µM* | 8.9%
COC(CNC(=O)C1CCN(C(=O)c2cc3oc(C)cc3n2Cc2c(F)cccc2Cl)CC1)OC | -9.1% | 2.9 | 12.9% | 31.6µM* | -3.2% | -10.6%
COc1ccc(N2CCN(C(=O)c3ccc(NC(=O)c4nsc5ccccc45)cc3)CC2)cc1 | ? | . | -12.9%[57 µM] | 10µM* | . | ?
CC(C)Cc1ccc(S(=O)(=O)Nc2cccnc2)cc1 | -3.0% | 10.6 | 43.0% | 18.3% | -4.1% | -7.5%
Brc1ccc2[nH]c3c(c2c1)CCC3 | ? | 3.9 | -22.0% | ? | -22.1% | 50.1µM*
CC(C)(C)C1CCc2onc(C(=O)Nc3sc4c(c3C(N)=O)CCCC4)c2C1 (centres undefined) | -24.6% | . | ? | 3.16µM* | . | -0.4%
CCN1CCN(C(=S)Nc2ccc(Cl)c(Cl)c2)CC1 | -24.2% | -2.7 | 12.3% | ? | -20.8% | 2.8%
Cc1ccc(-c2[nH]ncc2/C=N/n2c(COc3ccccc3)nc3ccccc3c2=O)cc1 | -17.8% | 1.0 | 18.1% | -2.0%[59 µM] | 1.5% | 3.7%
CCC(=O)N1c2ccccc2NC2=C(C(=O)CC(c3ccco3)C2)C1c1ccco1 (centres undefined) | -7.9% | -10.4 | 2.9% | -50.9%[12.7 µM] | -4.6% | -32.7%
Cc1ccc(NC(=O)C2CCN(C(=O)[C@@H]3Cc4ccccc4CN3)CC2)cc1 | -8.2% | 5.2 | 45.0% | 56.2µM* | -13.9% | -11.0%
CCOC(=O)CC(NCc1ccc(OC)c(OCC)c1)c1ccc(C)cc1 (centres undefined) | 56.2µM* | -26.4 | 3.9% | -14.1%[12.7 µM] | 21.2µM* | -15.5%
CCOc1ccc(OCCC(=O)OCC(=O)NCCc2ccc(S(N)(=O)=O)cc2)cc1 | -8.4% | -0.5 | 38.4% | 12.2%[12.7 µM] | -0.5% | 6.4%

Source: PubChem (National Center for Advancing Translational Sciences (NCATS))
